Reference: PubChem BioAssay (NCATS)
Results filed as inconclusive are left out. Activity calls are given as the source filed them. Calls come from the whole dose curve; as a rule, active = well fitted inhibition curve with a large enough effect; inconclusive = small, poorly fitted or top-dose-only effect; inactive = no such curve, though single readings can be large or run the other way. Where a SMILES comes first, the peptide text is derived from it.

assay: Primary qHTS for inhibitors of nuclear receptor binding SET domain protein 2 (NSD2) in an RCH-ACV wild type WT cells (2C) (AID 1645877); settings: RCH-ACV (leukaemia line) NSD2 WT (2C) viability, CellTiter-Glo, 72 h; series mostly up to 44.9 µM; activity change, negative = cell killing: at the top concentration; note: nearly all actives have a fitted effect of over 70% in size
% is set by controls: 0 for no effect and ±100 for the full control effect.

SMILES | outcome | activity change, negative = cell killing
Cn1nccc1-c1ccccc1Oc1ccc(S(=O)(=O)Nc2nccs2)cc1C#N | inactive | –
CC1=CCC[C@@H]2[C@](CCc3ccoc3)(C(=O)O)[C@H](C)CC[C@@]12C | – | -2.77% (inactive)
COC(=O)C1=CO[C@@H](O[C@@H]2O[C@H](CO)[C@@H](O)[C@H](O)[C@H]2O)[C@@H]2C(CO)=CC[C@H]12 | inactive | –
CC(CC(C)O[C@@H]1O[C@H](CO)[C@@H](O)[C@H](O)[C@H]1O)OC(=O)/C=C/c1ccc(O)cc1 (some centres not stated) | – | -14.1% [at 17.3 µM] (inactive)
CC(=O)OC1C(O)/C(C)=C\C2C(OC(=O)c3ccccc3)C(C)CC2(OC(C)=O)C(OC(C)=O)C(C)/C=C/C(C)(C)C1OC(C)=O (configuration not stated) | – | -3.48% [at 17.3 µM] (inactive)
CC1=C(CO)C2(C)CCCC(C)(C)C2C(O)C1O (configuration not stated) | inactive | –
CC(C)C[C@H](NC(=O)[C@@H]1O[C@H]1C(=O)O)C(=O)NCCCCN=C(N)N | – | -41.2% (inactive)
COC(=O)C1=CO[C@@H](O[C@@H]2O[C@H](CO)[C@@H](O)[C@H](O)[C@H]2O)[C@@H]2[C@@H](CO)[C@@H](O)C(O)[C@H]12 (some centres not stated) | – | -0.342% [at 17.3 µM] (inactive)
CC12CC34CC(O)C5C(CO)(CO)CC(=O)CC5(C)C3CC1C2C4 (configuration not stated) | inactive | –
C=C1CCC2(C(=O)OC3OC(CO)C(O)C(O)C3O)CCC3(C)C(=CCC4C5(C)CCC(OC6OC(CO)C(OC7OC(C)C(O)C(O)C7O)C(OC7OCC(O)C(O)C7O)C6O)C(C)(C)C5CCC43C)C2C1 (configuration not stated) | – | -3.7% [at 9.23 µM] (inactive)
COC(=O)[C@]1(Cc2ccc(O)c(CC=C(C)C)c2)OC(=O)C(O)=C1c1ccc(O)cc1 | – | 0.301% [at 17.3 µM] (inactive)
O=C(O)c1cc(O[C@@H]2O[C@H](CO)[C@@H](O)[C@H](O)[C@H]2O)ccc1O | – | -0.2% (inactive)
C=CC(C)(O)CC/C=C(\C)C1CC=C(C)C(=O)O1 (configuration not stated) | – | -25.4% (inactive)
C[C@@H]1O[C@@H](O[C@H]2[C@H](O[C@H]3[C@H](O[C@H]4CC[C@@]5(C)C(CC[C@]6(C)C5CC=C5[C@@H]7CC(C)(C)C[C@@H](O)[C@]7(C)CC[C@]56C)C4(C)C)O[C@H](C(=O)O)[C@@H](O)[C@@H]3O)O[C@H](C(=O)O)[C@H](O)[C@@H]2O)[C@H](O)[C@H](O)[C@H]1O (some centres not stated) | inactive [at 9.23 µM] | –
COC(=O)CCC1(C)C(C(C)(C)O)C(O)CC2(C)Oc3c(C)c4c(c(OC)c3CC21)C(=O)OC4 (configuration not stated) | – | -11% [at 17.3 µM] (inactive)
Cc1occc(=O)c1O[C@@H]1O[C@H](COC(=O)CC(C)(O)CC(=O)O)[C@@H](O)[C@H](O)[C@H]1O (some centres not stated) | – | -5.67% [at 17.3 µM] (inactive)
C=CCc1ccc(O[C@@H]2O[C@H](CO)[C@@H](O)[C@H](O)[C@H]2O)c(O[C@@H]2O[C@H](CO)[C@@H](O)[C@H](O)[C@H]2O)c1 | inactive [at 17.3 µM] | –
CC(=O)OCC1OC(O[C@H]2CC[C@@]3(C)C(CC[C@]4(C)C3CC=C3[C@@H]5CC(C)(C)CC[C@]5(C(=O)O)CC[C@]34C)[C@]2(C)CO)C(O)C(O)C1OC1OC(C)C(O)C(OC2OCC(O)C(O)C2O)C1O (some centres not stated) | – | -24% [at 9.23 µM] (inactive)
CSCC[C@H](NC(=O)[C@H](CO)NC(=O)[C@H](CCC(=O)O)NC(C)=O)C(=O)N[C@H](C=O)CC(=O)O (Ac-ESMD-aldehyde) | – | -15.7% [at 9.23 µM] (inactive)
CC(=O)O[C@H]1[C@H](O[C@H]2CC[C@]34C[C@]35CC[C@]3(C)[C@@H]([C@@]6(C)CC[C@@H](C(C)(C)O)O6)[C@@H](O)C[C@@]3(C)[C@@H]5C[C@H](O[C@@H]3O[C@H](CO)[C@@H](O)[C@H](O)[C@H]3O)[C@H]4C2(C)C)OC[C@@H](OC(C)=O)[C@@H]1O | inactive | –
CC1=C2C(=O)C=C(CO)C2C2OC(=O)C(CS(=O)(=O)O)C2C(OC(=O)Cc2ccc(O)cc2)C1 (configuration not stated) | – | -26.8% [at 17.3 µM] (inactive)
C/C=C(\C)C(=O)OC[C@H]1O[C@@H](O[C@H]2[C@@H](O[C@H]3O[C@H](COC(=O)/C(C)=C/C)[C@@H](O)[C@H](O)[C@H]3O[C@@H]3O[C@H](COC(=O)/C(C)=C/C)[C@@H](O)[C@H](OC(=O)/C(C)=C/C)[C@H]3O)O[C@H](COC(=O)/C(C)=C/C)[C@@H](O)[C@@H]2O)[C@H](O)[C@@H](O)[C@@H]1O | – | -6.87% [at 9.23 µM] (inactive)
